The term inhibition denotes the drop in the measured response relative to a control, in per cent.

The source made the active and inactive calls.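 The calls were made as follows, unless noted: active = differentiation response of at least 50%, scaled between solvent and reference control, from cells with both markers; inactive = the rest.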

The nature of test [1]: reduced mouse 2C T cell binding to pMHC/ICAM-1 vesicles – MLPCN validation set, flow cytometry, LFA-1/ICAM-1 modulator project, pilot screen (AID 2523;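 active = response below a set limit, under 55% cells CD8-positive and vesicle-bound, and CD8 cells' 90th-percentile brightness under 279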;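 as to vesicle binding response: mean PE anti-B7-1 fluorescence of CD8+ cells relative to row control; 100% = QL9-loaded vesicles with DMSO vehicle in the same plate row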). Particulars: 2C mouse CD8+ T cells, at 7 µM, stronger effect = lower value; double positive events: measured here: CD8+/vesicle+ event percentage. (A flow cytometer gives signals particle by particle.)
Test [2] addresses Integrin beta-1 (Homo sapiens) + Integrin alpha-4 (Homo sapiens) (UniProt P13612+P05556). In words: alpha4beta1 integrin LIBS antibody binding reduction – U937 cells, HUTS-21 mAb, flow cytometry, validation set, VLA-4 allosteric modulator project, pilot screen (AID 2674;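 active = inhibition above 50%, about 3 SD of the validation set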;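 also: antibody binding induced by the VLA-4 ligand LDV present at three times its Kd; 0% = LDV ligand with antibody and no compound and 100% = antibody without LDV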). The note with it: HUTS-21 LIBS mAb binding, at 6.7 µM, stronger effect = higher value, binding induced by LDV ligand.
A short description of test [3]: calorie-restriction mimetic ROS inhibitors, yeast – validation compound set, pilot screen (AID 2706;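 active = superoxide response below 65% of plate, a cut near 3 SD across the whole screen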;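 also: yeast exposed to compound for one week at 30 degrees C before staining; 100% = mean of all compound wells on the same plate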). The note with it: S. cerevisiae aging, superoxide DHE fluorescence; at 10 µM, stronger effect = lower value.
Test [4] has as its target Beta-adrenergic receptor kinase 1 (Homo sapiens) (UniProt P25098). In words: GRK2 binders displacing RNA aptamer, biochemical, validation, human GRK2, bead flow cytometry (AID 488806;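 active = aptamer binding inhibition above 30%, about 3 SD of noise from non-fluorescent compounds; inactive = inhibition at or below 30%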). Particulars: bead-bound GRK2, FAM-aptamer displacement, at 10 µM, stronger effect = higher value.
The target of test [5] is Beta-2 adrenergic receptor (Homo sapiens) (UniProt P07550). In words: agonist-induced loss of surface beta2AR – cell-based, FAP fluorogen, flow cytometry, validation set, pilot screen (AID 504459;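 active = percent response above 42, roughly 3 SD of non-fluorescent test compounds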;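 also: agonist-driven loss of surface beta2AR via internalization measured by FAP dye flow cytometry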). The note with it: Am2.2-beta2AR cells, at 10 µM, stronger effect = higher value.
Chain of Beta-2 adrenergic receptor (Homo sapiens) (P07550 whole entry, looked up): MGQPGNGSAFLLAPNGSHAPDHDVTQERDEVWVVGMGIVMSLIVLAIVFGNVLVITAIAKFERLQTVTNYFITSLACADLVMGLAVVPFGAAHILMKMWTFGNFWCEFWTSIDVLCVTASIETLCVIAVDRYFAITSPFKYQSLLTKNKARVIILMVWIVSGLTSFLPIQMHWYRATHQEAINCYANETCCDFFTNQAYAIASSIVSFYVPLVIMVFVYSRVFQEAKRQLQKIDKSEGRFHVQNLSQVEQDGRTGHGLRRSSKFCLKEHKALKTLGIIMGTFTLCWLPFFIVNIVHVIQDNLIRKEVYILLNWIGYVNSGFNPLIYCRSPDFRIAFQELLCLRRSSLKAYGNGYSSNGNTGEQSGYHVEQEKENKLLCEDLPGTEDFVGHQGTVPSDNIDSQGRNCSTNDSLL
Test [6] deals with AP-2 complex subunit beta (Homo sapiens) (UniProt P63010). In words: beta-arrestin/AP2 interaction blockers – biochemical, validation set, GST-AP2 beads, flow cytometry, pilot screen (AID 504541;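 active = inhibition above 54%, about 3 SD of non-fluorescent compounds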;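 also: AP2 carries R879A mutation and is captured from E. coli lysate; bead-bound FITC arrestin peptide fluorescence measuring arrestin peptide binding to AP2; 0% = DMSO wells and 100% = excess unlabeled arrestin peptide control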). Particulars: FITC arrestin peptide, at 10 µM, stronger effect = higher value, AP2 beta2 appendage fragment, R879A mutant.
Chain of AP-2 complex subunit beta (Homo sapiens) (P63010 whole entry, looked up, the tested form may be a part, one chain of several): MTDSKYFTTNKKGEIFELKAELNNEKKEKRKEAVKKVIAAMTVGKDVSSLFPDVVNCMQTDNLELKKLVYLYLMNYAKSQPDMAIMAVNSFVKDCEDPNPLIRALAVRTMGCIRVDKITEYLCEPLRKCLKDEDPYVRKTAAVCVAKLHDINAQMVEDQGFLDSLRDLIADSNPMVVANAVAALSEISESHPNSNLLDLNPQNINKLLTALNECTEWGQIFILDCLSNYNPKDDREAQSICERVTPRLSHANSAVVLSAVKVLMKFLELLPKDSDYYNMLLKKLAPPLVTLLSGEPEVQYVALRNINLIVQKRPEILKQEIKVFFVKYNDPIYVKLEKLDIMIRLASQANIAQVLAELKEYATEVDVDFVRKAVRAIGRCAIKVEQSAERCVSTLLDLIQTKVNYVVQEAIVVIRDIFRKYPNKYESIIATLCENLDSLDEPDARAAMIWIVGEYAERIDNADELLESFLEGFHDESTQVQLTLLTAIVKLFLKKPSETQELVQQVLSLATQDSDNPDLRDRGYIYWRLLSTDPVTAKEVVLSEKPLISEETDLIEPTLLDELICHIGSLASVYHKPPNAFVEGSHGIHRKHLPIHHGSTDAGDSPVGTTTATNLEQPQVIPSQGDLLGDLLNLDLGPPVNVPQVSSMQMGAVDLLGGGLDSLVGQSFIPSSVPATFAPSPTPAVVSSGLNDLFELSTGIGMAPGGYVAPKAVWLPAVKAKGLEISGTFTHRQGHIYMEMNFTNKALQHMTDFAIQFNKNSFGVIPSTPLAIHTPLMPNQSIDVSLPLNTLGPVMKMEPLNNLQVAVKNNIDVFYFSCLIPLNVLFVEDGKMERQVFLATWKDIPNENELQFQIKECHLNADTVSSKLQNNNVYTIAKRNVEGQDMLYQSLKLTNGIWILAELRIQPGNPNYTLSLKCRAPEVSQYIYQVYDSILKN
The nature of test [7]: cytosolic pH regulators acting via V-ATPase – S. cerevisiae, pHLuorin, HTS validation (AID 504600; in the data active = response above about 15%;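 also: plate controls were DMSO for no effect and reference compound for full effect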). The note with it: V-ATPase proton transport, at 10 µM, stronger effect = higher value.
Test [8] concerns anti-desmoglein-3 scFv antibody binding to human DSG3. The test can be described thus: blockers of pathogenic pemphigus antibody–desmoglein-3 binding – biochemical, validation compound set, bead-based, flow cytometry, pilot screen (AID 588368;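 active = binding below the plate cutoff, the plate median minus 3 SD, with a reading above zero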;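 also: signal is the median channel fluorescence of bead-bound GFP antibody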). Particulars: Protein G beads, DSG3-Fc, scFv-GFP binding, at 10 µM, stronger effect = lower value.
The nature of test [9]: Nile Red efflux blockade in pump-expressing yeast – validation compound set, multiplex, phenotypic, pilot screen (AID 588506;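 active = efflux inhibition above 0.42, the validation set average plus 4 SD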;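 also: Nile Red retained in cells so higher fluorescence means more efflux inhibition; 0 = negative control wells and 1 = enniatin B 25 µM full block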). Particulars: S. cerevisiae pump-expressing triplex, Nile Red efflux flow cytometry; at 10 µM; stronger effect = higher value; the pumps come from Candida albicans.
For test [10], the target named is ATP-binding cassette sub-family B member 6 (Homo sapiens) (UniProt Q9NP58). The test can be described thus: blockers of ABCB6-driven porphyrin uptake – K562-ABCB6 cells, flow cytometry, validation set, pilot screen (AID 588550;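 active = inhibition above the screen-wide mean plus 3 SD, about 51%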;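 also: 0% = DMSO wells and 100% = benzethonium chloride 70 µM positive control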). The note with it: K562-ABCB6 porphyrin accumulation, 1 h, at 10 µM, stronger effect = higher value.
Chain of ATP-binding cassette sub-family B member 6 (Homo sapiens) (Q9NP58 whole entry, looked up): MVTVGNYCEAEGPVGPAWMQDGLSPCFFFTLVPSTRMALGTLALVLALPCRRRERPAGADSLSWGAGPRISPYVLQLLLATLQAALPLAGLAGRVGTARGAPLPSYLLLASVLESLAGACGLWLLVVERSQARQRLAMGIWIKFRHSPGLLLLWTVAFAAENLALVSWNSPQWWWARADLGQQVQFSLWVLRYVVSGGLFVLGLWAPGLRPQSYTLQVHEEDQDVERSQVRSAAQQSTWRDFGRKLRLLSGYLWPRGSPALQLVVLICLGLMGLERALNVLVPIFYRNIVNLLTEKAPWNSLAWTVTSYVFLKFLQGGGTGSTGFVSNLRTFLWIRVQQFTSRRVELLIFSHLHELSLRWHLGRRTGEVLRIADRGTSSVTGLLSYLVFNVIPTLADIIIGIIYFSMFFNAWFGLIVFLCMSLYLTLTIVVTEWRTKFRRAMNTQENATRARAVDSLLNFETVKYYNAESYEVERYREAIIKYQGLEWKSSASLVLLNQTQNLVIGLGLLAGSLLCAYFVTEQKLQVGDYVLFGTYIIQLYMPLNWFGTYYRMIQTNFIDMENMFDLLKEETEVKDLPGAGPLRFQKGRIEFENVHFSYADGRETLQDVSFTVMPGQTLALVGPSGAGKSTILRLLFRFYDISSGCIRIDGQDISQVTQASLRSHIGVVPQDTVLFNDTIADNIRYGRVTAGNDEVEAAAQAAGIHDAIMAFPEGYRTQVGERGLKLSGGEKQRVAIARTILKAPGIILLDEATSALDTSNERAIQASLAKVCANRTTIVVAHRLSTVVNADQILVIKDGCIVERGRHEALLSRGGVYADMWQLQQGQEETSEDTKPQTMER
Test [11] can be described thus: AML differentiation inducers, ER-HoxA9 marrow cells – cell-based, GFP/MAC1 double positive, flow cytometry, validation set, primary screen (AID 588685).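 Also: compound exposure lasts four days before antibody staining and flow analysis; 0% = DMSO wells and 100% = 5 µM fulvestrant positive control.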 Particulars: stronger effect = higher value, normalized: vehicle 0, fulvestrant 100.

Chain of Beta-adrenergic receptor kinase 1 (Homo sapiens) (P25098 whole entry, looked up): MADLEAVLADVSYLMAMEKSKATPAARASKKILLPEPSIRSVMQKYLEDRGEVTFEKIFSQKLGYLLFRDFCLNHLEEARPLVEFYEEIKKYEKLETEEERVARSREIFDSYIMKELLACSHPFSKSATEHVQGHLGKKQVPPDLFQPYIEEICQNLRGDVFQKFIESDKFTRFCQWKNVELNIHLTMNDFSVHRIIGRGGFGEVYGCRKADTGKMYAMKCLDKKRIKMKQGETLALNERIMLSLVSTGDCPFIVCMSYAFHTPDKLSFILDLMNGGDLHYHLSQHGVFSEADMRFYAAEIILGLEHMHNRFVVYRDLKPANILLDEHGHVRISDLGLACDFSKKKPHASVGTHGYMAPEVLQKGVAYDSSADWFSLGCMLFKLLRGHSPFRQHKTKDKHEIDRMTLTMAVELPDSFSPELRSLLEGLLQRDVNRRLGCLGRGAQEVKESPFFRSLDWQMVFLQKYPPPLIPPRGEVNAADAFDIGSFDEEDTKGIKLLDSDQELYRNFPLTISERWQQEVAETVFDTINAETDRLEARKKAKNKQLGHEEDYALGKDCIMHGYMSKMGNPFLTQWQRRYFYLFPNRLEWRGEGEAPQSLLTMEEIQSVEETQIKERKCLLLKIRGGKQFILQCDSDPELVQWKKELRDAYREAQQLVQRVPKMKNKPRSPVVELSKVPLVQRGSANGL
Chain of Integrin beta-1 (Homo sapiens) + Integrin alpha-4 (Homo sapiens) (P05556 whole entry, looked up): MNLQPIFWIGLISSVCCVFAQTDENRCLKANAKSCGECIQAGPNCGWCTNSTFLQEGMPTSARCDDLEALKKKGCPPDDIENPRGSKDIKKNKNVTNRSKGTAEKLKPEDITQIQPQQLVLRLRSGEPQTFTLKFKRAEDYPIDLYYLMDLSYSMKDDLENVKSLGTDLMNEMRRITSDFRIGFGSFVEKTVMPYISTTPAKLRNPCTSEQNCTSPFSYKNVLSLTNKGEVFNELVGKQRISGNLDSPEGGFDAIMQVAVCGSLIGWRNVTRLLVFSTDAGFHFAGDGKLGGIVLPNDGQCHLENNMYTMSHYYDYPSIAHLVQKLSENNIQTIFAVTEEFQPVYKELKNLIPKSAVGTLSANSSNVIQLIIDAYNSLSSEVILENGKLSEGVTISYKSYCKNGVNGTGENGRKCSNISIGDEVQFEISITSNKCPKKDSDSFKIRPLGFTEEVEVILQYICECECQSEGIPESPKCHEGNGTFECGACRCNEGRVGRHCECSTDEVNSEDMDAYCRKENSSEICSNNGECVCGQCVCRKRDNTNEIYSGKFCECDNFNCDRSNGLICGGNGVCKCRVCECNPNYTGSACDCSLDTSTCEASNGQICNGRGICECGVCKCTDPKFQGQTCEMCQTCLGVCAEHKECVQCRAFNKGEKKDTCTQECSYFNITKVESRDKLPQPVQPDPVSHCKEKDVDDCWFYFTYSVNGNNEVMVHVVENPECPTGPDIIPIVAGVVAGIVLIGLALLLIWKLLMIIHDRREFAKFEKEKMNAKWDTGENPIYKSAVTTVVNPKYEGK
Chain of Integrin beta-1 (Homo sapiens) + Integrin alpha-4 (Homo sapiens) (P13612 whole entry, looked up): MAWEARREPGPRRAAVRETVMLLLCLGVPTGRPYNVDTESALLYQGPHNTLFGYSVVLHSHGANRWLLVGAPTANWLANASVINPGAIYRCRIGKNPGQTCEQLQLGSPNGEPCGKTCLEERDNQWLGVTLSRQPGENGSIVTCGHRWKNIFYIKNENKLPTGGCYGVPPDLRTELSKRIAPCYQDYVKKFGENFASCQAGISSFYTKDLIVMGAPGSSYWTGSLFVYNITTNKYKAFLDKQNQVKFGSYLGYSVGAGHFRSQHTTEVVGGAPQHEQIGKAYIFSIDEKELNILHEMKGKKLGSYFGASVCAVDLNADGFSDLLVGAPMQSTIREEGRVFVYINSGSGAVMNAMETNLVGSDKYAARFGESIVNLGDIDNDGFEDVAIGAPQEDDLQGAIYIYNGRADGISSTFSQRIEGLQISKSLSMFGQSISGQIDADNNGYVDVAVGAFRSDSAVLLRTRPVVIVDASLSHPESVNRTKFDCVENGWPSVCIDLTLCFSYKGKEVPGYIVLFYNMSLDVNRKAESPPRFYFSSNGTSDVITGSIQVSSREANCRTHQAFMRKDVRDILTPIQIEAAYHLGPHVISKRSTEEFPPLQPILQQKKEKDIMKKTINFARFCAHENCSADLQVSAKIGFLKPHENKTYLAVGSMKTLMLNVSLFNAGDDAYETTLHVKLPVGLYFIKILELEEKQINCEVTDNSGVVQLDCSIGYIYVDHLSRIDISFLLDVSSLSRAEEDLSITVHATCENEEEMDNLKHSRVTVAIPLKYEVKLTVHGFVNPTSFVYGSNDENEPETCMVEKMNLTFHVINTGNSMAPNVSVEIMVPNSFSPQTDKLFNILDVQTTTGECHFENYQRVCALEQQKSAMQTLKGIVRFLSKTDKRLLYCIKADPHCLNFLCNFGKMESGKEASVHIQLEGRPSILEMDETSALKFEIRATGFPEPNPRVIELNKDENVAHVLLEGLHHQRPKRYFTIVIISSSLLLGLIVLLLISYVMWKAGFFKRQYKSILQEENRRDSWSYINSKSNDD

Regarding `CC1(C)CC(=O)C(C2(O)C(=O)Nc3ccccc32)CO1` (stereo unspecified), the double positive events in test [1] came out at 69%. The vesicle binding response in test [1] is 183% (inactive). The figures for the inhibition in test [2], in test [6] and in test [10] were 11.7% (inactive), 0.15% (inactive) and 12% (inactive), respectively. For the same compound, the superoxide response (% of plate) in [3] is 92.3% (inactive). Moreover, in test [4], the aptamer binding inhibition was 3% (inactive). The response is 7.56% (inactive) in test [5] and 2.36% (inactive) in [7]. Further, the binding (% of control) in [8] was 105% (inactive). In test [9], the efflux inhibition (fraction of control) was 0.12 (inactive). Also, the differentiation response in test [11] was -16.8% (inactive).

In test [1], `CC(=O)N1CC23C=CC(CC2CC12CCCCCC2)O3` (stereo unspecified) returned a double positive events of 61.4%. In addition, the vesicle binding response in [1] is 200% (inactive). Further, the inhibition in test [2] was 3.99% (inactive); in test [6], -0.87% (inactive); in [10], 0% (inactive). Moreover, the superoxide response (% of plate) in [3] is 102% (inactive). In addition, the aptamer binding inhibition in [4] is 8% (inactive). Moreover, the response in test [5] was -21.9% (inactive); in test [7], -29.7% (inactive). In addition, in [8], the binding (% of control) was 104% (inactive). Besides, in [9], the efflux inhibition (fraction of control) was -0.09 (inactive). The differentiation response in test [11] was 0% (inactive).

Consider `CCOC(=O)c1cc2cc3ccccc3cc2[nH]1`, for which the double positive events in test [1] stood at 70.4%. For the same compound, the vesicle binding response in test [1] was 334% (inactive). The inhibition was -1.79% (inactive) in test [2], -6.18% (inactive) in test [6] and 6% (inactive) in test [10]. Moreover, the superoxide response (% of plate) in test [3] is 81.1% (inactive). Also, the aptamer binding inhibition in test [4] is 1% (inactive). Further, the response in test [5] is 15.9% (inactive); in [7] it was -1.49% (inactive). For the same compound, the binding (% of control) in test [8] was 99.1% (inactive). Moreover, in test [9], the efflux inhibition (fraction of control) was -0.1 (inactive). The differentiation response in [11] was 7.2% (inactive).

`CN(C)c1cc(NC(=O)CN2CCOCC2)c2ccccc2n1`: in test [1], the double positive events worked out at 64.4%. Moreover, the vesicle binding response in test [1] was 183% (inactive). Further, the inhibition in [2] is -9.06% (inactive); in [6] it was -0.56% (inactive); in test [10], 15% (inactive). The superoxide response (% of plate) in [3] was 96.2% (inactive). For the same compound, in test [4], the aptamer binding inhibition was -2% (inactive). The response in test [5] was 2.53% (inactive); in test [7], -1.23% (inactive). For the same compound, the binding (% of control) in test [8] is 109% (inactive). Besides, the efflux inhibition (fraction of control) in [9] was -0.17 (inactive). Also, in test [11], the differentiation response was -3.28% (inactive).

The compound `O=C(NCCc1nc2ccccc2[nH]1)c1cccc(Br)c1` gave a double positive events in [1] of 72.8%. Besides, the vesicle binding response in [1] is 224% (inactive). For the same compound, the inhibition in test [2] was 11.9% (inactive); in [6], -1.76% (inactive); in test [10], 5% (inactive). The superoxide response (% of plate) in test [3] is 92.6% (inactive). Besides, the aptamer binding inhibition in [4] was 4% (inactive). The response was -6.54% (inactive) in test [5] and 3.78% (inactive) in test [7]. Moreover, the binding (% of control) in [8] is 97.8% (inactive). Besides, the efflux inhibition (fraction of control) in test [9] was -0.1 (inactive). The differentiation response in test [11] is 0.8% (inactive).

In the case of `CCOC(=O)C1C(=O)CC(C)(O)C(C(=O)OCC)C1/C=C/c1ccccc1` (stereo unspecified), in [1], the double positive events came out at 61.6%. Further, the vesicle binding response in test [1] is 115% (inactive). Also, the inhibition is 2.93% (inactive) in [2], 1.5% (inactive) in [6] and -11% (inactive) in [10]. In [3], the superoxide response (% of plate) was 96.1% (inactive). The aptamer binding inhibition in test [4] is 2% (inactive). The response was 4.95% (inactive) in [5] and -0.5% (inactive) in [7]. Moreover, in test [8], the binding (% of control) was 102% (inactive). In test [9], the efflux inhibition (fraction of control) was -0.07 (inactive). Further, in test [11], the differentiation response was -10.4% (inactive).

With `COc1ccccc1C1(CC(=O)N2CCCCC2)CCOC(C(C)C)C1` (stereo unspecified), the double positive events in test [1] turned out to be 60.3%. Also, the vesicle binding response in test [1] was 205% (inactive). Further, the inhibition is 6.4% (inactive) in [2], -7.8% (inactive) in [6] and 6% (inactive) in test [10]. Moreover, in [3], the superoxide response (% of plate) is 97.5% (inactive). Further, the aptamer binding inhibition in test [4] was 0% (inactive). The response in test [5] is 8.83% (inactive); in test [7], 2.05% (inactive). The binding (% of control) in test [8] is 105% (inactive). For the same compound, the efflux inhibition (fraction of control) in test [9] is 0.33 (inactive). The differentiation response in test [11] is 23.2% (inactive).

The compound `CCCC(=O)O[C@]1(C(=O)CO)CC[C@H]2[C@@H]3CCC4=CC(=O)CC[C@]4(C)[C@H]3[C@@H](O)C[C@@]21C` registered a double positive events in [1] of 56.4%. Moreover, the vesicle binding response in test [1] is 901% (inactive). Moreover, the inhibition is -8.75% (inactive) in test [2], 14.7% (inactive) in [6] and 1% (inactive) in [10]. Moreover, in test [3], the superoxide response (% of plate) is 105% (inactive). In addition, the aptamer binding inhibition in [4] is -3% (inactive). In addition, the response is -0.28% (inactive) in [5] and -3.44% (inactive) in test [7]. For the same compound, the binding (% of control) in test [8] was 99.7% (inactive). Moreover, in test [9], the efflux inhibition (fraction of control) is -0.2 (inactive). In test [11], the differentiation response was -3.67% (inactive).

With `CCn1c2ccccc2c2cc(CC(N)=O)ccc21`, in test [1], the double positive events turned out to be 60.8%. Besides, the vesicle binding response in [1] was 153% (inactive). Also, the inhibition is 20.2% (inactive) in [2], 1.51% (inactive) in [6] and 5% (inactive) in test [10]. In addition, in test [3], the superoxide response (% of plate) was 92.7% (inactive). Besides, in [4], the aptamer binding inhibition was -1% (inactive). Further, the results for the response in test [5] and in test [7] were -19.5% (inactive) and -10.1% (inactive), respectively. In test [8], the binding (% of control) was 103% (inactive). The efflux inhibition (fraction of control) in test [9] was 0.04 (inactive). Further, in [11], the differentiation response is -0.06% (inactive).

Regarding `COc1ccc(C(=O)[C@H]2[C@H]3C(=O)N(c4ccccc4)C(=O)[C@H]3C3C=CC=NN32)cc1` (stereo partly specified), the double positive events in test [1] turned out to be 62.9%. For the same compound, the vesicle binding response in test [1] is 227% (inactive). The inhibition in test [2] is -7.79% (inactive); in [6], 28.5% (inactive); in [10], -9% (inactive). In [3], the superoxide response (% of plate) was 96.9% (inactive). Moreover, the aptamer binding inhibition in [4] was 3% (inactive). Also, the response was 0.22% (inactive) in test [5] and -6.05% (inactive) in test [7]. The binding (% of control) in test [8] was 99.8% (inactive). The efflux inhibition (fraction of control) in [9] was 0.01 (inactive). The differentiation response in test [11] is -8.96% (inactive).

As to `CC(=O)c1c(C)[nH]c(C(=O)OCc2ccccc2)c1C`, the double positive events in test [1] worked out at 60.2%. Also, in test [1], the vesicle binding response was 120% (inactive). In addition, the inhibition is 1.59% (inactive) in [2], 9.32% (inactive) in test [6] and 1% (inactive) in [10]. In [3], the superoxide response (% of plate) is 103% (inactive). In addition, the aptamer binding inhibition in test [4] was 3% (inactive). Also, the response was -5.41% (inactive) in test [5] and 0.36% (inactive) in test [7]. Besides, the binding (% of control) in [8] was 103% (inactive). In addition, the efflux inhibition (fraction of control) in test [9] is -0.25 (inactive). Moreover, the differentiation response in [11] was -13.3% (inactive).

In test [1], `CC(=O)c1cn(C)c(=O)[nH]c1=O` had a double positive events of 60.8%. In test [1], the vesicle binding response was 243% (inactive). Also, the values for the inhibition in [2], in [6] and in test [10] were -7.25% (inactive), -5.48% (inactive) and 2% (inactive), respectively. Also, the superoxide response (% of plate) in test [3] was 103% (inactive). In addition, in test [4], the aptamer binding inhibition was 3% (inactive). For the same compound, the response in [5] is 72.3% (active); in test [7], 0.64% (inactive). The binding (% of control) in test [8] is 107% (inactive). The efflux inhibition (fraction of control) in test [9] was -0.24 (inactive). The differentiation response in test [11] was -8.8% (inactive).

In test [1], `COc1ccc(CCCC(=O)O)c(C)c1` gave a double positive events of 63.8%. Further, the vesicle binding response in [1] is 282% (inactive). The inhibition is -9.06% (inactive) in [2], 5.62% (inactive) in test [6] and 17% (inactive) in test [10]. In [3], the superoxide response (% of plate) is 92.3% (inactive). Moreover, the aptamer binding inhibition in test [4] was -1% (inactive). Moreover, the figures for the response in test [5] and in test [7] were 1.17% (inactive) and -1.31% (inactive), respectively. Also, the binding (% of control) in test [8] is 111% (inactive). The efflux inhibition (fraction of control) in test [9] is -0.2 (inactive). Further, the differentiation response in test [11] was 0% (inactive).

Values taken from PubChem BioAssay.
